The structures appear in SMILES notation. Inconclusive results are not listed. Activity calls are given as the source filed them. Unless noted, the call rests on the fitted dose curve; in most records, active means well fitted curve in the direction sought with a large enough effect in the repeat runs; inconclusive means weak or mixed curves; inactive means no such curve, though single readings can be large; an effect the other way counts as inactive or inconclusive.

For assay [1], the target named is Progesterone receptor (Homo sapiens) (UniProt P06401). Kind of assay: qHTS assay to identify small molecule agonists of the progesterone receptor (PR) signaling pathway (AID 1346784; calls by dose curve; further: nearly all actives have a fitted effect of over 30% in size). The essentials:
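PR-UAS-bla HEK 293T cells (beta-lactamase reporter under UAS) in 2% charcoal-stripped FBS, dosed with 23 nL compound after 6 hr, incubated 16hr at 37C. LiveBLAzer B/G FRET substrate added, fluorescence read after 2 hours.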

Assay [2] shares this target. In words: qHTS assay to identify small molecule antagonists of the progesterone receptor (PR) signaling pathway (AID 1346795; active means well fitted inhibition curve with a large enough effect in the signal ratio in the repeat runs, not every such curve was filed as active; the % refers to the signal ratio). The essentials: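 PR-UAS-bla HEK293T cells with beta-lactamase reporter under UAS control, in 2% charcoal-stripped FBS, treated with compounds plus 1 nM promegestone (R5020, final) for 16 hr at 37C. Read-out: FRET beta-lactamase substrate fluorescence after 2 hr at room temperature.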
For orientation: In qHTS, concentration-response curves come from the screen itself.

Assay [3] can be described thus: qHTS assay to identify small molecule agonists of the TGF-beta/Smad signaling pathway - cell viability counter screen (AID 1346829). Further: top concentration of the series differs between compounds; nearly all actives have a fitted effect of over 45% in size. The essentials:
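After overnight seating at 37 C and 5% CO2, reporter cells got compounds for 5 hr and FRET substrate for 2 hr; cell viability then came from CellTiter-Glo luminescence.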

The target in assay [4] is Thyrotropin-releasing hormone receptor (Homo sapiens) (UniProt P34981). Kind of assay: qHTS assay to identify small molecule antagonists of the thyrotropin-releasing hormone receptor (TRHR) signaling pathway (AID 1346877; active means well fitted inhibition curve with a large enough effect in the repeat runs, not every such curve was filed as active; further: series mostly up to about 51 µM). The essentials: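 Cells (TRHR-HEK293) are plated and kept 18 h at 37 °C/5% CO2. A calcium-sensitive dye is added for 2 h, compound follows for 5 min at room temperature, and TRH is then given at 1 nM final.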

The target is the same in assay [5]. In words: qHTS assay to identify small molecule agonists of the thyrotropin-releasing hormone receptor (TRHR) signaling pathway (AID 1346891; calls by dose curve; further: series mostly up to about 58 µM). The essentials: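 HEK293 cells expressing TRHR plated 18 h at 37 C/5% CO2, calcium dye-loaded 2 h at 37 C, then compound added (agonist mode); kinetic calcium fluorescence read 3 min at 1 s intervals; 15 concentrations in triplicate.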

Assay [6] in a line: Human pregnane X receptor (PXR) small molecule agonists, qHTS cell viability counter screen (AID 1346977). Further: nearly all actives have a fitted effect of over 50% in size. Further: potency means the concentration at half of the fitted maximal effect. The essentials:
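PXR-Luc HepG2 cells (2,000/well, 5% charcoal-stripped FBS) preincubated 5 hr, then exposed to compounds 24 hr at 37 C. Viability read in the same wells by CellTiter-Fluor fluorescence, reagent added at 23 hr, 1 hr incubation.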

The nature of assay [7]: qHTS assay to identify small molecule antagonists of the progesterone receptor (PR) signaling pathway - cell viability counter screen (AID 1346798). Further: series mostly up to about 92 µM; nearly all actives have a fitted effect of over 50% in size. The essentials: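 PR-UAS-bla HEK293T cells, 3,000/well in 2% charcoal-stripped FBS medium, dosed with compounds plus R5020 agonist and incubated 16 h at 37C. Viability then measured in the same wells by CellTiter-Glo luminescence after 30 min at RT.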

A short description of assay [8]: qHTS assay to identify small molecule agonists of the progesterone receptor (PR) signaling pathway - cell viability counter screen (AID 1346799; calls by dose curve; further: nearly all actives have a fitted effect of over 45% in size; further: potency means the concentration at half of the fitted maximal effect). The essentials: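 Counter screen in the PR-UAS-bla HEK293T wells (2% charcoal-stripped FBS, 16 h compound exposure at 37 C) after the bla read. CellTiter-Glo added, 30 min at room temperature, luminescence read as cell viability.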

Assay [9] is described as follows: qHTS assay to identify small molecule antagonists of the TGF-beta/Smad signaling pathway - cell viability counter screen (AID 1346824). Further: nearly all actives have a fitted effect of over 50% in size. The essentials: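 Cytotoxicity counter-screen run in the same wells as the beta-lactamase Smad reporter read: CellTiter-Glo luminescence after 30 min at room temperature. HEK 293T SBE-bla cells had 5 hr compound exposure at 37 C with TGF-beta1 (0.25 ng/mL stock).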

Assay [10] is described as follows: qHTS assay to identify small molecule agonists of the TGF-beta/Smad signaling pathway (AID 1346859; active means well fitted activation curve with a large enough effect in the signal ratio in the repeat runs, not every such curve was filed as active; the % refers to the signal ratio; further: series mostly up to about 77 µM). The essentials:
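SBE-bla HEK293T cells plated overnight, then compound exposure for 5 h at 37 C. Beta-lactamase reporter read with LiveBLAzer B/G FRET substrate after 2 h at room temperature, fluorescence at 405 nm excitation, 460/530 nm emission.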

Sequence of Progesterone receptor (Homo sapiens) (P06401 whole entry, looked up): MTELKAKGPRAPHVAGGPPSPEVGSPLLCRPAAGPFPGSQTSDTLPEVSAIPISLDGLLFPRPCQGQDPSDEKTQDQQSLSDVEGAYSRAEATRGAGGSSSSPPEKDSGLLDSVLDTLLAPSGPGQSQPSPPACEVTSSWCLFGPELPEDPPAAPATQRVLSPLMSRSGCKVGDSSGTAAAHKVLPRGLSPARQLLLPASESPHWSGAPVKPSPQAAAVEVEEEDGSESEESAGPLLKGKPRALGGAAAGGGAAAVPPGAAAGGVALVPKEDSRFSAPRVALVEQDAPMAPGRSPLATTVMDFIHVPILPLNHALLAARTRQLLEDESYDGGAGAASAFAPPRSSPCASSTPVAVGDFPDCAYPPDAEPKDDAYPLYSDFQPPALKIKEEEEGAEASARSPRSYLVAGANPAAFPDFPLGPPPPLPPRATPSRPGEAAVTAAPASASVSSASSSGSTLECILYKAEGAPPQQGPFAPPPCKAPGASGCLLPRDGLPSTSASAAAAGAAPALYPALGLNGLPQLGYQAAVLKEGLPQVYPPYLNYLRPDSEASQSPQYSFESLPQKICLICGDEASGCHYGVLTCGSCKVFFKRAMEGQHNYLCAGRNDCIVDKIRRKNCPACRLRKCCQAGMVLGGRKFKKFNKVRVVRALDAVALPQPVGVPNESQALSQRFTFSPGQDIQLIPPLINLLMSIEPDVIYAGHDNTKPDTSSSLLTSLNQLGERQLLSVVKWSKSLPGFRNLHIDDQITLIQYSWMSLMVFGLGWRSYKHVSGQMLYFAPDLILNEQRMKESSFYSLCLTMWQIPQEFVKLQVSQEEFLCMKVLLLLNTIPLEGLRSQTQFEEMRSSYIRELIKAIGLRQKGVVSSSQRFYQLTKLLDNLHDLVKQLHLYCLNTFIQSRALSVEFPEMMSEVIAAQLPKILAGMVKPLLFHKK
Sequence of Thyrotropin-releasing hormone receptor (Homo sapiens) (P34981 whole entry, looked up): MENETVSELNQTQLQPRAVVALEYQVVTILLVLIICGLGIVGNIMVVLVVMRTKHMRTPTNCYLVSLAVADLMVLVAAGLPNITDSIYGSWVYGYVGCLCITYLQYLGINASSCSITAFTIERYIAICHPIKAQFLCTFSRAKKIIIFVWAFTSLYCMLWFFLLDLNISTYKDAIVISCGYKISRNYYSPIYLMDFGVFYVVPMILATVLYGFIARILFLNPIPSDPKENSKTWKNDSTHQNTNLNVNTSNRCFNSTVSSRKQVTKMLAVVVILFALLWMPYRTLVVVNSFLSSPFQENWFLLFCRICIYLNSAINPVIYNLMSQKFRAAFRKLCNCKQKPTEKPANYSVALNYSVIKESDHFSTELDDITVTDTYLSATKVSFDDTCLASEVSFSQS

`O=[N+]([O-])c1ccc(F)c([N+](=O)[O-])c1`: the Potency entry in [1], in assay [2], in [3], in assay [4] and in assay [5] was “inactive” throughout. Also, the Potency in [6] is 27.6 µM (active).

`C=CC(C)=O`: the Potency entry in assay [1], in assay [7], in assay [8], in assay [9], in [3] and in assay [4] was “inactive” each time. The Potency entry in assay [5] and in assay [6] was “inactive” each time. Also, the molecule was classed as inactive in [10].

Consider `CCc1ccc(C(=O)NN(C(=O)c2cc(C)cc(C)c2)C(C)(C)C)cc1`, for which the Potency result in [1], in assay [7], in assay [9], in [3], in [4] and in assay [5] was “inactive” in each case. Besides, the Potency entry in assay [6] is “inactive”. Moreover, the call in assay [10] was inactive.

Take `CCCN(CCCl)c1c([N+](=O)[O-])cc(C(F)(F)F)cc1[N+](=O)[O-]`: the Potency entry in assay [1], in assay [8], in assay [9], in assay [3], in [4] and in assay [5] was “inactive” in each case. Further, the Potency result in [6] is “inactive”. Moreover, in assay [10], the molecule was classed as inactive.

Consider `CCCC(Cn1cncn1)c1ccc(Cl)cc1Cl` (configuration not stated), for which the Potency entry in assay [1], in assay [9], in [3], in assay [4] and in [5] was “inactive” in each case. The outcome in [10] was inactive.

Take `Cc1c(F)c(F)c(COC(=O)C2C(/C=C(\Cl)C(F)(F)F)C2(C)C)c(F)c1F` (configuration not stated): the Potency entry in [1], in assay [7], in assay [8], in assay [3], in [4] and in assay [5] was “inactive” each time. Further, the Potency result in assay [6] was “inactive”. In assay [10], the molecule was classed as inactive.

For the molecule `N#Cc1cc(I)c(O)c(I)c1`, the Potency result in [1], in [9], in assay [3], in assay [4] and in assay [5] was “inactive” each time. In addition, the result in assay [10] was inactive. Further, the Potency in [6] was 43.3 µM (active).

On to `CC(C)(Cl)[N+](=O)[O-]`, for which the Potency result in [1], in assay [7], in assay [9], in [3], in assay [4] and in [5] was “inactive” in each case. Also, in assay [6], the Potency entry was “inactive”.

For the molecule `CC(=O)c1cc2c(cc1C)C(C)(C)C(C)CC2(C)C` (configuration not stated), the Potency result in assay [1], in [7], in assay [9], in assay [3], in assay [4] and in assay [5] was “inactive” each time. Moreover, in assay [6], the Potency result is “inactive”. Besides, the molecule was classed as inactive in assay [10].

As for `Clc1ccc(C(OCCN2CCCCC2)c2ccccc2)cc1` (configuration not stated), the Potency result in assay [1], in [7], in assay [8], in assay [9], in assay [3] and in assay [4] was “inactive” in each case. The Potency result in assay [5] is “inactive”.

As for `CC(C)N(C(=O)COc1nnc(C(F)(F)F)s1)c1ccc(F)cc1`, the Potency entry in assay [1], in [7], in assay [9], in assay [3] and in assay [6] was “inactive” in each case. In assay [10], the result was inactive.

In the case of `COC1=CC(=O)O[C@@H](CCc2ccccc2)C1`, the Potency result in [1], in [7], in assay [8], in assay [9], in [3] and in assay [4] was “inactive” in each case. For the same molecule, the Potency entry in [5] and in assay [6] was “inactive” each time.

As to `II`, the Potency entry in assay [1], in assay [9], in assay [3] and in assay [6] was “inactive” in each case. Besides, the Potency in assay [8] was 10.9 µM (active). The molecule was called inactive in assay [10].

For `CCCN(CCC)c1c([N+](=O)[O-])cc(S(C)(=O)=O)cc1[N+](=O)[O-]`, the Potency result in assay [1], in assay [7], in assay [8], in assay [9], in [3] and in [6] was “inactive” each time. Moreover, the call in assay [10] was inactive.

For `CO/C=C(/C(=O)OC)c1ccccc1COc1cccc(C(F)(F)F)n1`, the Potency result in [1], in assay [7], in [9], in assay [3], in assay [4] and in [5] was “inactive” in each case. In addition, in assay [10], the molecule was called inactive. Also, the Potency in [6] is 1.93 µM (active).

For the molecule `CCOC(=O)CBr`, the Potency result in assay [1], in assay [7], in assay [8], in [9], in assay [3] and in [4] was “inactive” in each case. Also, the Potency entry in assay [5] and in [6] was “inactive” each time. Moreover, in [10], the outcome was inactive.

Take `Oc1ccc(Cl)c(Cl)c1Cl`: the Potency entry in [1], in assay [9], in assay [3], in assay [4] and in [5] was “inactive” throughout. For the same molecule, the molecule was called inactive in assay [10].

As for `O=NN1CCNCC1`, the Potency result in [1], in [7], in assay [8], in assay [9], in assay [3] and in assay [6] was “inactive” in each case. Moreover, in assay [10], the result was inactive.

On to `O=C1c2ccccc2C(=O)C1C(=O)C(c1ccccc1)c1ccccc1`, for which the Potency result in assay [1], in assay [8], in assay [9], in assay [3], in [4] and in assay [5] was “inactive” in each case. The Potency result in assay [6] was “inactive”. Besides, the outcome in assay [10] was inactive.

For the molecule `CCOC(=O)[C@]1(c2ccccc2)Oc2ccccc2[C@@H]1N`, the Potency result in assay [1], in assay [7], in [9], in assay [3], in assay [4] and in assay [5] was “inactive” in each case. In addition, the result in assay [10] was inactive.

Regarding `CCOP(=S)(OCC)Oc1cc(Cl)c(Br)cc1Cl`, the Potency entry in assay [1], in assay [7], in assay [8], in assay [3] and in assay [6] was “inactive” each time. Further, the result in assay [10] was inactive.

As for `O=S(=O)(O)C(F)(F)C(F)(F)C(F)(F)C(F)(F)F`, the Potency result in assay [1], in assay [7], in assay [9] and in assay [3] was “inactive” each time. In addition, the molecule was classed as inactive in [10].

`CO/N=C(/C(=O)OC)c1ccccc1COc1ccccc1C`: the Potency entry in [1], in assay [7], in [9], in assay [4] and in assay [5] was “inactive” in each case.
